The values below come from PubChem BioAssay.

The source made the active and inactive calls.

Assay [1] relates to Plasmodium falciparum Sir2 (PF13_0152, Sir2A). Kind of assay: pfSir2 binders on small-molecule microarrays, primary screen, biochemical, small-molecule microarray, 635 nm fluorescence (AID 1098).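 Further: score merges spot fluorescence intensity with its signal-to-noise ratio.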 Particulars: small-molecule microarray binding, fluorescence 635 nm; higher = more signal.
The nature of assay [2]: small-molecule microarray binders of probe aDKK1, primary screen, biochemical, biotinylated probe, 635/667 nm fluorescence (AID 1099).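 Further: score merges 667nm spot fluorescence with signal to noise across triplicate slides; reference of the scale not given here.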 Particulars: higher = more signal.
The nature of assay [3]: small-molecule microarray binders of probe aCHRDL2, primary screen, biochemical, biotinylated probe, 635/667 nm fluorescence (AID 1100). Particulars: higher = more signal.
Assay [4] in a line: splicing luciferase reporter signal modulators, primary screen, spliceosome inhibition project, cell-based, HEK293, splice +/- reporter (AID 1101).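 Further: HEK293 cells carrying a splicing-competent luciferase reporter gene; test concentration not given here.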 Particulars: luminescence, 24 h, higher = more signal, called active from +8 up or from −8 down. On the technique in general: In a reporter assay the amount or activity of a reporter protein is the signal.
The target of assay [5] is Fibroblast growth factor 10 (Homo sapiens) (UniProt O15520). Kind of assay: FGF10 binders on small-molecule microarrays, primary screen, biochemical, small-molecule microarray, 635 nm fluorescence (AID 1102). Particulars: FGF10 binding, fluorescence 635 nm, higher = more signal.
Fibroblast growth factor 10 (Homo sapiens), sequence (O15520 whole entry, looked up): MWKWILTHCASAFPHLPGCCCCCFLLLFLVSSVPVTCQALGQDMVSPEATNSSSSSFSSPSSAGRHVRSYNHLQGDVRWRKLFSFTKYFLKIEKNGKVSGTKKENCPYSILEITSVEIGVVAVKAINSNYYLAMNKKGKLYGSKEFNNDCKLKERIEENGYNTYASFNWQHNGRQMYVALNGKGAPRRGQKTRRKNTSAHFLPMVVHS
Assay [6] deals with glycogen synthase kinase-3 (GSK3A per assay name; protocol says GSK3B). Description: GSK3 binders on small-molecule microarrays, primary screen, biochemical, small-molecule microarray, 635 nm fluorescence, GSK3A (AID 1103). Further: the record names both GSK3A and GSK3B. Particulars: small-molecule microarray binding, fluorescence 635 nm; higher = more signal.
The target in assay [7] is Epidermal growth factor receptor (Homo sapiens) (UniProt P00533). Description: EGFR binders on small-molecule microarrays, primary screen, biochemical, small-molecule microarray, 635 nm fluorescence (AID 1104).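 Further: score merges 667 nm emission intensity with spot signal to noise over triplicate slides.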 Particulars: EGFR binding, higher = more signal.
Epidermal growth factor receptor (Homo sapiens), sequence (P00533 whole entry, looked up): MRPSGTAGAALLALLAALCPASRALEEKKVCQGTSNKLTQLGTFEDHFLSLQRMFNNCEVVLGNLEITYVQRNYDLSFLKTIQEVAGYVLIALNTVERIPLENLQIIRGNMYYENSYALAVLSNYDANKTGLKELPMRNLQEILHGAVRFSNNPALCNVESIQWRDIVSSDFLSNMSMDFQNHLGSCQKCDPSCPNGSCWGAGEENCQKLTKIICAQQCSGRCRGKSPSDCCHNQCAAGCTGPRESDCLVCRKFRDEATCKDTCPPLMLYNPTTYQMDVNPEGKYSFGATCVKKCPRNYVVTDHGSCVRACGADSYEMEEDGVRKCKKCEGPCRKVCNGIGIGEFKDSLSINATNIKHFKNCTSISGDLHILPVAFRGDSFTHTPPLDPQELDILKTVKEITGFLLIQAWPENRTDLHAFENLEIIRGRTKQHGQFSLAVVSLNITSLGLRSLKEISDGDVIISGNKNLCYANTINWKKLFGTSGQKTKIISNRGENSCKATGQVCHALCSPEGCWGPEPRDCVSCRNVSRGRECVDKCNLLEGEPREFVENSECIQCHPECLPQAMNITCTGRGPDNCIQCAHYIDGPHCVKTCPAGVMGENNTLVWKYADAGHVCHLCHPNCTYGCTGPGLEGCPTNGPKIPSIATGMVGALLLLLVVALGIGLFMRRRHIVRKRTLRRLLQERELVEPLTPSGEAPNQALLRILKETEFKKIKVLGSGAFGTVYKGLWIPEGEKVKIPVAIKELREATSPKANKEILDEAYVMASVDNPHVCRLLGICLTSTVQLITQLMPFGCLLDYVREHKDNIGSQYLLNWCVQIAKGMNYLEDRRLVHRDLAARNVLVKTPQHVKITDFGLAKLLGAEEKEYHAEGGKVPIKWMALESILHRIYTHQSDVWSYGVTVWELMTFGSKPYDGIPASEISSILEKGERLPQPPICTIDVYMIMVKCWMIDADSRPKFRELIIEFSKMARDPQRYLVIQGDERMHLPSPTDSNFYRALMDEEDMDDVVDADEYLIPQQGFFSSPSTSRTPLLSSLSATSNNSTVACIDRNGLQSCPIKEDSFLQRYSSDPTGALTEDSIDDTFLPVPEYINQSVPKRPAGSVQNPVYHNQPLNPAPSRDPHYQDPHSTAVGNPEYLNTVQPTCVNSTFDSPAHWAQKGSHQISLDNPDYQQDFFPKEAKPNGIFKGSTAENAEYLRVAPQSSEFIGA
In assay [8] the target is Follistatin-related protein 3 (Homo sapiens) (UniProt O95633). Kind of assay: FSTL3 binders on small-molecule microarrays, primary screen, biochemical, small-molecule microarray, 635 nm fluorescence (AID 1105).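 Further: score merges emission near 667 nm and signal to noise per printed spot across three slides.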 Particulars: FSTL3 binding, higher = more signal.
Follistatin-related protein 3 (Homo sapiens), sequence (O95633 whole entry, looked up): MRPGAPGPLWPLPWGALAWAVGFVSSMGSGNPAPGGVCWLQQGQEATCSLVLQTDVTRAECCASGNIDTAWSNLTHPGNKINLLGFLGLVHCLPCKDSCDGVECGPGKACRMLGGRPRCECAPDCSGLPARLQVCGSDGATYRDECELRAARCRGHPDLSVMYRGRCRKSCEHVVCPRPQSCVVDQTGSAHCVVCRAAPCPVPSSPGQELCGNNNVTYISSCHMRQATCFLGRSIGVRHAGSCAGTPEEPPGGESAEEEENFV
The target of assay [9] is Dickkopf-related protein 1 (Homo sapiens) (UniProt O94907). Kind of assay: DKK1 binders on small-molecule microarrays, primary screen, biochemical, small-molecule microarray, 635 nm fluorescence scan (AID 1106).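 Further: score merges emission near 667 nm with signal to noise over three replicate slides.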 Particulars: DKK1 binding, higher = more signal.
Dickkopf-related protein 1 (Homo sapiens), sequence (O94907 whole entry, looked up): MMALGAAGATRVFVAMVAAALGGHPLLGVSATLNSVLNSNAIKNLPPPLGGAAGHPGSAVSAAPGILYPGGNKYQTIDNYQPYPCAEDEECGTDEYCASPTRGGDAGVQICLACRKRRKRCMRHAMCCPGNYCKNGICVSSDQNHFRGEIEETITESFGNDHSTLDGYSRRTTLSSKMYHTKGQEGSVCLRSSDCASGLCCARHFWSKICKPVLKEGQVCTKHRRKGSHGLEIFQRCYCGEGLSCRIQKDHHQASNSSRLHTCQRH
The test system of assay [10] is Inhibin beta A chain (activin A). Kind of assay: INHBA (activin A) binders on microarrays, primary screen, biochemical, small-molecule microarray, 635 nm fluorescence scan (AID 1107).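 Further: mouse activin A protein probed at 4.33 µg/mL on printed slides; score merges bound-protein fluorescence near 667 nm with spot signal-to-noise.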 Particulars: small-molecule microarray binding, higher = more signal.

For `O=C1O[C@H](c2ccccc2)[C@H](c2ccccc2)N2[C@H]1[C@@H](C(=O)N1CCN(c3ncccn3)CC1)[C@]1(C(=O)Nc3ccc(C#CCCO)cc31)[C@H]2c1ccccc1OCCO`, the composite z-score turned out to be 1.24 in assay [1]; 0.0649 in assay [2]; 0.447 in [3]; 1.15 in assay [5]; 1.11 in [6]; 0.282 in assay [7]. The composite z-score was 0.501 in assay [8], 0.525 in [9] and -0.14 in assay [10]. In addition, the z-score in [4] was 0.105 (inactive).

As for `O=C1NC(=O)C2C1C=CC(C(O)CCc1ccccc1)N2Nc1ccccn1` (stereo not given), the composite z-score in assay [1] worked out at 0.539; in [2], 0.673; in assay [3], 0.778; in assay [5] it was 0.165; in assay [6], 0.44; in assay [7], 0.261. In addition, the composite z-score in assay [8] is 0.155; in [9], 0.156; in assay [10], 0.584. The z-score in assay [4] is -0.735 (inactive).

As to `CC(C)CNC(=O)[C@@]1(c2ccc([N+](=O)[O-])cc2)CC(=O)N(C(C)C)[C@@H]1c1ccc(CO)cc1`, the composite z-score in [1] is 0.832; in assay [2], -0.258; in assay [3], 1.08; in [5] it was -1; in assay [6], -1.02; in assay [7], -0.362. Besides, the composite z-score is -0.129 in [8], -1.59 in [9] and 0.07 in assay [10]. Also, in assay [4], the z-score is -0.372 (inactive).

On to `[N-]=[N+]=NCc1ccccc1[C@H]1OC(c2ccc(OCCCO)cc2)=N[C@@]1(Cc1ccccc1)C(N)=O`, for which the composite z-score is 1.51 in assay [1]; 1.19 in assay [2]; 0.947 in [3]; 0.923 in assay [5]; 0.644 in assay [6]; -0.43 in assay [7]. Further, the composite z-score in assay [8] is 0.546; in assay [9], -0.952; in [10] it was 0.669. Moreover, in assay [4], the z-score was -0.312 (inactive).

With `COCCCNC(=O)[C@]1(CCS(=O)(=O)c2ccccc2)N=C(c2ccc(OCCCO)cc2)O[C@@H]1c1ccccc1`, the composite z-score in [1] was determined as 1.86; in assay [2], 0.126; in [3], 0.937; in assay [5] it was 1.01; in [6], 1.01; in [7], 0.304. In addition, the composite z-score in assay [8] was 0.485; in [9], 0.0266; in [10], 0.455. For the same compound, the z-score in [4] was -0.594 (inactive).

As for `C[N+](C)(C)CCCCCCNC(=O)[C@@H]1C[C@@H]2C(=O)NCC(=O)N2[C@@H]1c1ccc(O)cc1`, the composite z-score in assay [1] was 1.43; in assay [2], -0.171; in assay [3] it was 0.135; in assay [5], 0.963; in assay [6], 0.657; in assay [7] it was 0.0357. Moreover, the composite z-score in assay [8] was found to be 1.39; in assay [9], 1.19; in [10] it was 0.277. Also, the z-score in assay [4] was 0.605 (inactive).

Turning to `Cc1ccccc1C(O)C1C=CC2C(=O)N(C)C(=O)C2N1Nc1ccc([N+](=O)[O-])cc1[N+](=O)[O-]` (stereo not given), the composite z-score in assay [1] came to 0.878; in assay [2], 0.647; in assay [3], 0.831; in assay [5], 1.11; in [6] it was 1.28; in assay [7], 0.226. Moreover, the composite z-score in assay [8] was 1.17; in [9], -0.53; in assay [10], 0.648. Also, the z-score in [4] is -0.311 (inactive).

`CCCCC(=C=CC[C@H](O)c1cccc(OCCO)c1)C[C@H](O)COCc1ccccc1`: the composite z-score in [1] is 0.766; in assay [2], -0.31; in [3], -0.053; in [5] it was 0.688; in [6], -0.207; in assay [7], -0.572. The composite z-score was -0.117 in assay [8], -0.627 in assay [9] and 0.58 in assay [10]. Moreover, the z-score in [4] was -0.992 (inactive).

On to `COC(=O)[C@@]1(Cc2ccc(OC)cc2)[C@H]2c3cc(C(=O)N4CCCC4)n(CCc4ccc(O)c(OC)c4)c3C[C@H]2CN1C(=O)c1ccccc1`, for which the composite z-score in assay [1] was -0.0995; in [2], 0.527; in assay [3] it was 1.09; in assay [5], -0.317; in assay [6], -0.175; in assay [7] it was -0.481. Also, the composite z-score was -0.892 in assay [8], -1.13 in assay [9] and 1.04 in [10]. For the same compound, the z-score in [4] is -0.928 (inactive).

As to `O=C1C2C=CC(C(O)c3cccc4ccccc34)N(Nc3ccccc3)C2C(=O)N1c1ccccc1` (stereo not given), the composite z-score was determined as 1.54 in [1]; 1.33 in assay [2]; 0.945 in assay [3]; 1.09 in [5]; 1.28 in assay [6]; 0.346 in [7]. Further, the composite z-score was determined as 1.43 in assay [8], 0.0156 in assay [9] and 1.15 in assay [10]. Further, in assay [4], the z-score is -0.272 (inactive).

Take `COCCOC(=O)N1C(=O)[C@@]2(c3cc(C#Cc4ccc(OC)cc4)ccc31)[C@H](C(=O)N1CCc3cc(OC)c(OC)cc3C1)[C@H]1C(=O)O[C@H](c3ccccc3)[C@H](c3ccccc3)N1[C@@H]2c1ccc(O)cc1`: the composite z-score in assay [1] was 0.404; in assay [2], -0.0986; in assay [3], -0.107; in assay [5], 1.06; in assay [6] it was 1.21; in assay [7], 0.465. The composite z-score came to 0.649 in assay [8], 0.644 in assay [9] and 0.837 in [10]. Besides, in assay [4], the z-score is -0.318 (inactive).

As for `Cc1ccc(F)cc1S(=O)(=O)N[C@@H]1CCN(C(=O)c2ccc(OC(C)C)cc2)C1`, the composite z-score in [1] is 0.416; in assay [2], -0.274; in assay [3], -0.734; in assay [5] it was 0.969; in [6] it was 1; in assay [7] it was 0.5. Moreover, the composite z-score in assay [8] came out at 1.34; in assay [9], 0.463; in [10] it was 0.0062. Besides, the z-score in assay [4] is -0.0035 (inactive).

For the compound `CCCN1C(=O)[C@@H]2Cc3c([nH]c4ccccc34)[C@@H](c3cccc(O)c3)N2C1=O`, the composite z-score in assay [1] was 0.292; in assay [2], -0.0726; in assay [3] it was -0.0794; in assay [5], 0.415; in [6] it was 0.718; in [7], 0.578. In addition, the composite z-score turned out to be 0.493 in assay [8], 1.14 in [9] and 0.275 in assay [10]. Also, in assay [4], the z-score is 1.08 (inactive).

For the compound `C=CC[C@]1(C(=O)N(C)C)N=C(c2ccc(OCCCO)cc2)O[C@H]1c1ccccc1`, the composite z-score is 1.05 in [1]; 0.135 in assay [2]; 0.953 in assay [3]; 1.21 in [5]; 0.254 in assay [6]; -0.489 in assay [7]. Moreover, the results for the composite z-score in assay [8], in assay [9] and in assay [10] were 0.479, -0.228 and 0.832, respectively. In addition, the z-score in assay [4] is -1.04 (inactive).
